Here are results for 51 compounds from PubChem BioAssay (NCATS).

Assay [1] deals with Aldehyde dehydrogenase, mitochondrial (Homo sapiens) (UniProt P05091). Kind of assay: qHTS for Inhibitors of the Aldehyde Dehydrogenase Family (ALDH2) Confirmatory screens (AID 2061303; active means well fitted inhibition curve with a large enough effect; title and protocol of this record describe different tests; further: nearly all actives have a fitted effect of over 45% in size; further: potency means the concentration at half of the fitted maximal effect). On the technique in general: In qHTS, concentration-response curves come from the screen itself.
Assay [2] has as its target Retinaldehyde dehydrogenase 3 (Homo sapiens) (UniProt P47895). Kind of assay: qHTS for Inhibitors of the Aldehyde Dehydrogenase Family (ALDH1A3) Primary screen (AID 2061315).
Assay [3] addresses Retinal dehydrogenase 2 (Homo sapiens) (UniProt O94788). Kind of assay: qHTS for Inhibitors of the Aldehyde Dehydrogenase Family (ALDH1A2) Confirmation screens (AID 2061314). Further: nearly all actives have a fitted effect of over 65% in size. Further: potency means the concentration at half of the fitted maximal effect.
Assay [4] has as its target Retinaldehyde dehydrogenase 3 (Homo sapiens) (UniProt P47895). Kind of assay: qHTS for Inhibitors of the Aldehyde Dehydrogenase Family (ALDH1A3) Confirmatory screens (AID 2061311). Further: nearly all actives have a fitted effect of over 60% in size. Further: potency means the concentration at half of the fitted maximal effect.
Assay [5] addresses Aldehyde dehydrogenase 1A1 (Homo sapiens) (UniProt P00352). Kind of assay: qHTS for Inhibitors of the Aldehyde Dehydrogenase Family (ALDH1A1) Confirmatory screens (AID 2061316). Further: nearly all actives have a fitted effect of over 65% in size. Further: potency means the concentration at half of the fitted maximal effect.
The nature of assay [6]: qHTS for Inhibitors of the Aldehyde Dehydrogenase Family (ALDH1A2, ALDH1A3, ALDH2, ALDH3A1) (AID 2061307). Further: nearly all actives have a fitted effect of over 50% in size.

Results filed as inconclusive are left out. Calls of active or inactive are those of the source. Unless noted, the call rests on the fitted dose curve; in most records, active means well fitted inhibition curve with a large enough effect; inconclusive means small, poorly fitted or top-dose-only effect; inactive means no such curve, though single readings can be large or run the other way.

As to `COc1ccc(-c2no[n+]([O-])c2C#N)cc1`, the Potency result in assay [1] and in assay [2] was “inactive” in each case.
On to `O=C([C@@H]1C[C@H](Oc2ccccc2)CN1S(=O)(=O)c1cccc(F)c1)N1CCOCC1`, for which the Potency result in assay [1] and in assay [3] was “inactive” each time.
Consider `Brc1ccc(-c2ccc(C3Nc4cccc5cccc(c45)N3)o2)cc1`, for which the figures for the Potency in assay [1], in assay [4] and in assay [5] were 0.896 µM (active), 7.12 µM (active) and 10.1 µM (active), respectively.
In the case of `COc1cc(O)c(C(CC(=O)N2CCN(c3ccc(F)cc3)CC2)c2ccc3c(c2)OCO3)c(OC)c1` (configuration not stated), the values for the Potency in assay [1] and in assay [4] were 17.8 µM (active) and 12.7 µM (active), respectively. Also, in assay [2], the Potency entry was “inactive”.
As to `COc1ccc(S(=O)(=O)N2CCC3(CC2)CC(CC(=O)NC2CC2)CCO3)cc1` (configuration not stated), the Potency entry in assay [1] and in assay [3] was “inactive” in each case.
As to `O=C1Nc2ccccc2/C1=C\c1ccc(O)c(Cl)c1`, the Potency in assay [1] and in assay [3] was 10.1 µM (active) throughout. Further, the Potency result in assay [2] was “inactive”.
For the compound `COC(=O)[C@H](Cc1ccc(OC)cc1)NC(=O)[C@@H]1CNCCN1S(=O)(=O)c1ccccc1`, the Potency entry in assay [1] and in assay [3] was “inactive” throughout.
On to `Oc1ccc(Nc2nc(-c3ccncc3)nc3ccccc23)cc1F`, for which the Potency entry in assay [1] and in assay [2] was “inactive” each time.
Regarding `CC(C)NS(=O)(=O)c1ccc(OCC(=O)N2CCN(c3ccccc3F)CC2)cc1`, the Potency entry in assay [1] and in assay [3] was “inactive” in each case.
Turning to `COc1ccc(NC(=O)CN(C)S(=O)(=O)c2ccc(C(=O)N3CCOCC3)s2)cc1`, the Potency entry in assay [1] and in assay [3] was “inactive” throughout.
`O=C1c2ccccc2NC(c2ccc(-c3cccc(F)c3)o2)N1O` (configuration not stated): the Potency in assay [1] is 20.1 µM (active); in assay [5] it was 6.34 µM (active). In addition, the Potency result in assay [2] was “inactive”.
Take `CC(C)(C)OC(=O)N1CCN(c2ccc(NCc3ccc(-c4ccc(C#N)cc4)s3)cc2)CC1`: the Potency was 0.179 µM (active) in assay [1] and 12.7 µM (active) in assay [5]. The Potency entry in assay [3] and in assay [2] was “inactive” throughout.
As to `COc1ccc(C2Nc3ccccc3C(=O)N2Cc2ccco2)cc1COc1ccccc1` (configuration not stated), the Potency entry in assay [1], in assay [4] and in assay [2] was “inactive” throughout.
For `CC(C)N1CCc2c(sc(NC(=O)C3CC3)c2-c2nc3ccccc3s2)C1`, the Potency entry in assay [1] and in assay [2] was “inactive” in each case. Also, the Potency is 5.65 µM (active) in assay [3] and 7.98 µM (active) in assay [5].
In the case of `O=C(Nc1cccnc1)c1ccco1`, the Potency is 12.7 µM (active) in assay [1] and 6.34 µM (active) in assay [5]. Also, the Potency result in assay [2] is “inactive”.
In the case of `CCN(CC)c1ccc(NC(=O)Nc2ccc(C(C)=O)cc2)cc1`, the Potency entry in assay [1], in assay [3] and in assay [2] was “inactive” throughout.
`CC(=O)c1ccc(NC(=O)c2cc(-c3ccc(C)s3)nc3ccccc23)cc1`: the Potency entry in assay [1] and in assay [3] was “inactive” in each case.
In the case of `CC(=O)N1CCN(c2nc(-c3ccc(Br)cc3)cs2)CC1`, the figures for the Potency in assay [1] and in assay [4] were 25.1 µM (active) and 12.6 µM (active), respectively. Moreover, the Potency result in assay [2] and in assay [5] was “inactive” throughout.
As to `COc1ccc(C2=Nn3c(nnc3-c3ccccc3OC)SC2)c(OC)c1`, the Potency entry in assay [1], in assay [4] and in assay [2] was “inactive” each time. Also, in assay [5], the Potency is 14.2 µM (active).
As for `COc1ccc(N2CCN(S(=O)(=O)c3ccc4c(c3)CC(=O)N4)CC2)cc1`, the Potency result in assay [1], in assay [4] and in assay [2] was “inactive” each time. For the same compound, the Potency in assay [5] is 5.17 µM (active).
Regarding `O=C(Nc1cccc(-c2ccc(N3CCOCC3)nn2)c1)Nc1cccc(C(F)(F)F)c1`, the Potency result in assay [1], in assay [4] and in assay [5] was “inactive” throughout.
Turning to `CC(C)c1ccc(NC(=O)N2CCN(c3ccc(Cl)c(Cl)c3)CC2)cc1`, the Potency entry in assay [1] and in assay [5] was “inactive” each time.
Consider `COc1ccc(-c2ccc(CNc3ccc4[nH]c(=O)[nH]c4c3)o2)cc1Cl`, for which the Potency in assay [1] is 1.82 µM (active); in assay [5], 7.26 µM (active).
In the case of `COCCCNC(=O)c1cc2cc(S(=O)(=O)N(C)C)ccc2n1C`, the Potency entry in assay [6] is “inactive”.
In the case of `N#Cc1cccc(NC(=O)c2cc3c(s2)-c2ccc(Cl)cc2SC3)c1`, in assay [6], the Potency entry is “inactive”.
With `O=C(N/N=C/c1ccc(Br)o1)c1ccccc1`, the Potency result in assay [6] was “inactive”.
The same measure, in the same setting: the result for `COc1ccc(-c2nnc(SCC(=O)Nc3ccc(C(C)=O)cc3)o2)cc1` reads “inactive”; that for `COc1c(F)cc2[nH]c(C(=O)O)cc2c1F`, “inactive”.
The same measure, in the same setting: then `COc1ccc(/C=C/c2onc(C)c2S(=O)(=O)N2CCC(C(=O)N3CCc4ccccc4C3)CC2)cc1`, with “inactive”; and `Cc1csc(-c2cc(-c3c(Cc4ccc(S(N)(=O)=O)c(F)c4)c(CC4CC4)nn3-c3nc(C(=O)O)cs3)ccc2F)c1`, with 12.7 µM (active).
Same read-out and setting: then `Cc1cccc(C)c1Nc1c(-c2ccccn2)nc2ccc(Cl)cn12`, with “inactive”; and `O=[N+]([O-])c1ccc(S(=O)(=O)Nc2nc(-c3ccccc3)cs2)cc1`, with 3.57 µM (active).
Consider `Cc1ccc(-c2cc(-c3c(Cc4ccc(S(N)(=O)=O)c(F)c4)c(CC4CC4)nn3-c3nc(C(=O)O)cs3)ccc2F)s1`, for which the Potency in assay [6] is 17.9 µM (active).
Still for that read-out and setting: the result for `NC(=O)c1ccc(OCc2nc(-c3ccc(C(F)(F)F)cc3)no2)cc1` reads “inactive”; that for `COc1ccc(NC(=O)c2ccc(N3CCOCC3)nc2)cc1`, “inactive”; that for `Cc1ccc2c(CC(=O)Nc3c(C(=O)c4ccc(F)cc4)oc4ccccc34)coc2c1C`, “inactive”.
Turning to `COc1cccc(CNc2ccc(S(=O)(=O)Nc3nc4ccccc4[nH]3)cc2)c1O`, the Potency entry in assay [6] is “inactive”.
`COc1ccc(-c2cc(C(=O)Nc3sc4c(c3C(N)=O)CCCC4)no2)cc1`: the Potency result in assay [6] was “inactive”.
On to `NC(=O)c1cccc2c1CCCN2C(=O)c1csc(-c2ccc(Cl)cc2)n1`, for which the Potency entry in assay [6] was “inactive”.
Still for that read-out and setting: then `Cc1ncccc1NC(=O)c1cccs1`, with “inactive”; and `O=C(c1cccc(Cl)c1)c1no[n+]([O-])c1C(=O)c1cccc(Cl)c1`, with 12.7 µM (active); and `O=C1C[C@](c2ccc(N3CCOCC3)cc2)(c2ccsc2)NC(=O)C1Sc1ccccc1Cl` (some centres not stated), with “inactive”.
On the same count and under the same terms, then `Cc1ccc2c(c1)/C(=C\C(=O)c1cccnc1)C(=O)N2`, with “inactive”; and `CN(C)Cn1c(O)c(N=NC(=O)c2cccnc2)c2ccccc21`, with “inactive”.
`COc1ccccc1-c1noc(CNc2cccc(C#N)c2)n1`: in assay [6], the Potency entry is “inactive”.
Regarding `COc1cccc(N2CCN(C(=O)CCCCCn3c(=O)[nH]c4ccccc4c3=O)CC2)c1`, the Potency entry in assay [6] is “inactive”.
Same read-out and setting: the result for `O=C(NC1CCCC1)c1csc(N2CCN(c3cccc(Cl)c3)CC2)n1` reads 3.16 µM (active); that for `COc1ccc(Cl)cc1Nc1cc(C)nc2nc(-c3ccccc3C)nn12`, “inactive”; that for `Cc1ccccc1C(=O)c1no[n+]([O-])c1C(=O)c1ccccc1C`, 10 µM (active).
With `Cn1cc2c(=O)n(-c3ccccc3)c(SCc3cccc(F)c3)nc2n1`, the Potency result in assay [6] is “inactive”.
Turning to `CCOC(=O)N1CCN(Cc2nc3cc(NC(=O)CC(C)C)ccc3n2C(C)C)CC1`, the Potency result in assay [6] is “inactive”.
